Laboratory results from PubChem BioAssay AID743171 (National Center for Advancing Translational Sciences (NCATS), 2013).
Several values for one entry are separate records, joined by “and”; a condition that tells them apart may be missing. Identical values can stand only once. Results filed as inconclusive are left out. Activity calls are given as the source filed them. The call rests on the fitted dose curve; in most records, active means well fitted inhibition curve with a large enough effect; inconclusive means small, poorly fitted or top-dose-only effect; inactive means flat fitted curve, though single readings scatter.

The molecules below were run against 15-hydroxyprostaglandin dehydrogenase [NAD(+)] (Homo sapiens) (UniProt P15428) (assay: Extended Characterization of HPGD Inhibitors: Activity in Primary Assay (HPGD)). Details: recombinant HPGD, NADH fluorescence, PGE2 substrate; series mostly up to 57.1 µM.
Sequence of 15-hydroxyprostaglandin dehydrogenase [NAD(+)] (Homo sapiens) (P15428 whole entry, looked up): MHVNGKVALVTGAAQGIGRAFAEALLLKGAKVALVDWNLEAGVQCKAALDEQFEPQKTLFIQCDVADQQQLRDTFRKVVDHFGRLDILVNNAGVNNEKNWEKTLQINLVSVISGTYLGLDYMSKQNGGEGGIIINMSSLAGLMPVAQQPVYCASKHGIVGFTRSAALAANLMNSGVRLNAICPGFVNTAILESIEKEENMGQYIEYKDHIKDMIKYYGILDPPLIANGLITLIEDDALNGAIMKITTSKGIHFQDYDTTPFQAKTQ
Method in brief: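 qHTS with several compound concentrations: 15 min room-temperature preincubation with 20 nM final enzyme, then PGE2/NAD+ addition (solution at 30 uM/1 mM). Activity taken as the normalized change in NADH fluorescence (340/450 nm) over four 30-s reads.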

Potency, active:
Cc1cc(-c2nnc3n2CCCCCCC3)c(C)n1-c1ccccc1 383 nM
Cc1cc(-c2nnc3n2CCCCC3)c(C)n1-c1ccc(C(F)(F)F)cc1 68.1 nM
Cc1cc(-c2nnc3n2CCCCC3)c(C)n1-c1ccc(C#N)cc1 96.1 nM
Cc1cc(-c2nnc3n2CCCCC3)c(C)n1-c1cccc2ccccc12 54.1 nM and 108 nM
Cc1cccc(-n2cnc3cc(C(=O)N4CCC(Br)CC4)ccc32)c1 76.4 nM
Cc1cc(-c2nnc3n2CCCCC3)c(C)n1-c1ccc(Br)cc1 48.2 nM
N#Cc1cccc(CSc2nc3ncc(Br)cc3[nH]2)c1 136 nM
Cc1cc(-c2nnc3n2CCCCC3)c(C)n1-c1ccc([N+](=O)[O-])cc1 108 nM
COc1ccc(-n2cnc3cc(C(=O)N4CCCCC4)ccc32)cc1 19.2 nM
COc1cccc(-n2cnc3cc(C(=O)N4CCCCC4)ccc32)c1 19.2 nM
Cc1cccc(-n2cnc3cc(C(=O)N4CC(C)CC(C)C4)ccc32)c1 (stereo not given) 271 nM
Cc1cccc(-n2cnc3cc(C(=O)N4CCCC(c5ccccc5)C4)ccc32)c1 (stereo not given) 429 nM
Cc1cccc(-n2cnc3cc(C(=O)N4CCCC(C)(C)C4)ccc32)c1 68.1 nM
Cc1cccc(-n2cnc3cc(C(=O)N4CCOCC4)ccc32)c1 3040 nM
Cc1cc(-c2nnc3n2CCCCC3)c(C)n1-c1ccc(Cl)c(Cl)c1 21.5 nM
